Measurements published in PubChem BioAssay (NCI).
About 83,000 compounds went through this panel and 20% of them were active in at least one assay; those are over-represented in the sample as a whole.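 Activity criterion: percent growth below 10, measured after cells in 96-well plates were exposed to a single compound concentration for 48 hours.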 Calls of active or inactive are those of the source.

Legend:
Assay in all cases: NCI-60 one-dose screen, 48 h (100 = growth as untreated, 0 = no growth, -100 = all killed)
SR leukemia = conditions: 10 µM
RPMI-8226 leukemia = conditions: 10 µM
OVCAR-8 ovarian = conditions: 10 µM
OVCAR-5 ovarian = conditions: 10 µM
OVCAR-4 ovarian = conditions: 10 µM
SK-OV-3 ovarian = conditions: 10 µM
IGROV1 ovarian = conditions: 10 µM
OVCAR-3 ovarian = conditions: 10 µM
HS 578T breast = conditions: 10 µM
T-47D breast = conditions: 10 µM
BT-549 breast = conditions: 10 µM
MDA-MB-435 melanoma = conditions: 10 µM
SW-620 colon = conditions: 10 µM
MCF7 breast = conditions: 10 µM unless noted
HCT-116 colon = conditions: 10 µM
KM12 colon = conditions: 10 µM
HCC-2998 colon = conditions: 10 µM
NCI/ADR-RES ovarian = conditions: 10 µM

Measured: growth

Cn1cnc2nc(Cl)nc(Cl)c21
active: OVCAR-3 ovarian -27.8% | BT-549 breast -28.5% | MDA-MB-435 melanoma -20.5% | HCT-116 colon 3.41% | KM12 colon -40.8%
inactive: SR leukemia 27.9% | RPMI-8226 leukemia 23.4% | OVCAR-8 ovarian 24.3% | OVCAR-5 ovarian 59.8% | OVCAR-4 ovarian 42.4% | SK-OV-3 ovarian 61.2% | IGROV1 ovarian 30.3% | HS 578T breast 72.4% | T-47D breast 56.7% | SW-620 colon 22.2% | MCF7 breast 16.7%

COc1cccc(O)c1O
inactive: SR leukemia 29.9% | RPMI-8226 leukemia 89.2% | OVCAR-8 ovarian 86.2% | OVCAR-5 ovarian 101% | OVCAR-4 ovarian 96.3% | SK-OV-3 ovarian 76.9% | IGROV1 ovarian 96.4% | T-47D breast 84.1% | BT-549 breast 82.3% | SW-620 colon 42.6% | MCF7 breast 20.2% | HCT-116 colon 98.6% | HCC-2998 colon 99.8% | KM12 colon 52.6%
active: OVCAR-3 ovarian 6.36% | MDA-MB-435 melanoma 6.89%

CCN(CC)c1ccc2nc3ccc(=[N+](CC)CC)cc-3oc2c1
inactive: SR leukemia 22.5% | HS 578T breast 58.1% | NCI/ADR-RES ovarian 90.3% | BT-549 breast 48% | HCC-2998 colon 40.3%
active: RPMI-8226 leukemia 6.38% | OVCAR-8 ovarian -9.58% | OVCAR-5 ovarian -30.1% | OVCAR-4 ovarian -88.7% | SK-OV-3 ovarian -9.43% | IGROV1 ovarian -31.8% | T-47D breast -2.86% | MDA-MB-435 melanoma -14.7% | SW-620 colon 6.33% | MCF7 breast -34.9% | HCT-116 colon -40.7%

C=CCNc1ccccc1
inactive: SR leukemia 96.9% | RPMI-8226 leukemia 92.8% | OVCAR-8 ovarian 107% | OVCAR-5 ovarian 106% | OVCAR-4 ovarian 94% | SK-OV-3 ovarian 101% | IGROV1 ovarian 115% | OVCAR-3 ovarian 116% | HS 578T breast 110% | T-47D breast 103% | BT-549 breast 99% | MDA-MB-435 melanoma 119% | SW-620 colon 106% | MCF7 breast 87.4% | HCT-116 colon 92.4% | KM12 colon 109%

OCCN1CCOCC1
inactive: SR leukemia 104% | RPMI-8226 leukemia 107% | OVCAR-8 ovarian 110% | OVCAR-5 ovarian 101% | OVCAR-4 ovarian 110% | SK-OV-3 ovarian 109% | IGROV1 ovarian 117% | OVCAR-3 ovarian 122% | HS 578T breast 106% | T-47D breast 106% | BT-549 breast 115% | MDA-MB-435 melanoma 116% | SW-620 colon 113% | MCF7 breast 94.8% | HCT-116 colon 97.2% | KM12 colon 111%

C/C(=C\c1ccc([N+](=O)[O-])cc1)C(=O)O
inactive: SR leukemia 96.3% | RPMI-8226 leukemia 95.8% | OVCAR-8 ovarian 99.2% | OVCAR-5 ovarian 104% | OVCAR-4 ovarian 99.2% | SK-OV-3 ovarian 104% | IGROV1 ovarian 110% | HS 578T breast 101% | NCI/ADR-RES ovarian 109% | T-47D breast 98.8% | BT-549 breast 94.2% | MDA-MB-435 melanoma 102% | SW-620 colon 102% | MCF7 breast 95.7% | HCT-116 colon 97.3% | HCC-2998 colon 101% | KM12 colon 103%

Cc1ncc(C#N)c(N)n1
inactive: SR leukemia 92.4% | RPMI-8226 leukemia 103% | OVCAR-8 ovarian 102% | OVCAR-5 ovarian 99.5% | OVCAR-4 ovarian 92.5% | SK-OV-3 ovarian 117% | IGROV1 ovarian 106% | OVCAR-3 ovarian 110% | HS 578T breast 92.3% | NCI/ADR-RES ovarian 100% | BT-549 breast 94.4% | MDA-MB-435 melanoma 90.2% | SW-620 colon 99.9% | MCF7 breast 99.7% | HCT-116 colon 96.7% | HCC-2998 colon 102% | KM12 colon 104%

Cc1cc(N2CCC(N3CCCC3)CC2)nc(/N=C(\N)Nc2ccc(Cl)c(Cl)c2)n1
active: SR leukemia -54.3% | RPMI-8226 leukemia -36.7% | OVCAR-8 ovarian -9.16% | OVCAR-4 ovarian -13.2% | HS 578T breast -25.8% | MDA-MB-435 melanoma -98.6% | SW-620 colon -56% | MCF7 breast -44.7% | HCT-116 colon -93.3% | HCC-2998 colon -82.2% | KM12 colon 9.92%
inactive: OVCAR-5 ovarian 19% | SK-OV-3 ovarian 88.3% | IGROV1 ovarian 12.3% | OVCAR-3 ovarian 69.7% | NCI/ADR-RES ovarian 30.3% | T-47D breast 106%

O=c1[nH]cc(Cl)cc1O
inactive: SR leukemia 76.2% | RPMI-8226 leukemia 69.9% | OVCAR-8 ovarian 91% | OVCAR-5 ovarian 106% | OVCAR-4 ovarian 101% | SK-OV-3 ovarian 101% | IGROV1 ovarian 91% | OVCAR-3 ovarian 88.3% | HS 578T breast 91% | T-47D breast 70.5% | BT-549 breast 90.6% | MDA-MB-435 melanoma 76.4% | SW-620 colon 98.6% | MCF7 breast 91.2% | HCT-116 colon 94.3% | HCC-2998 colon 96.9% | KM12 colon 57.7%

Nc1nc(N)c(N=Nc2ccc(C(=O)O)cc2)c(N)n1
inactive: SR leukemia 109% | RPMI-8226 leukemia 95.1% | OVCAR-8 ovarian 104% | OVCAR-5 ovarian 101% | OVCAR-4 ovarian 105% | SK-OV-3 ovarian 111% | IGROV1 ovarian 100% | OVCAR-3 ovarian 130% | HS 578T breast 102% | T-47D breast 100% | BT-549 breast 97% | MDA-MB-435 melanoma 103% | SW-620 colon 90.8% | MCF7 breast 104% | HCT-116 colon 95.4% | HCC-2998 colon 100% | KM12 colon 115%

CCC(=O)Oc1ccc(OC)cc1
inactive: SR leukemia 92.6% | RPMI-8226 leukemia 128% | OVCAR-8 ovarian 108% | OVCAR-5 ovarian 102% | OVCAR-4 ovarian 114% | SK-OV-3 ovarian 101% | IGROV1 ovarian 93.1% | OVCAR-3 ovarian 103% | NCI/ADR-RES ovarian 106% | T-47D breast 101% | MDA-MB-435 melanoma 106% | SW-620 colon 102% | MCF7 breast 102% | HCT-116 colon 107% | HCC-2998 colon 114% | KM12 colon 106%

NC(=O)N/N=C\c1ccco1
inactive: SR leukemia 107% | RPMI-8226 leukemia 105% | OVCAR-8 ovarian 109% | OVCAR-5 ovarian 118% | OVCAR-4 ovarian 121% | SK-OV-3 ovarian 102% | IGROV1 ovarian 99.6% | OVCAR-3 ovarian 125% | NCI/ADR-RES ovarian 101% | T-47D breast 107% | BT-549 breast 94.9% | MDA-MB-435 melanoma 118% | SW-620 colon 107% | HCT-116 colon 101% | HCC-2998 colon 99.3% | KM12 colon 113%

C=CC(=O)OCCCCCCCC
inactive: SR leukemia 82.6% | RPMI-8226 leukemia 104% | OVCAR-8 ovarian 105% | OVCAR-5 ovarian 101% | OVCAR-4 ovarian 109% | SK-OV-3 ovarian 108% | IGROV1 ovarian 114% | OVCAR-3 ovarian 103% | HS 578T breast 109% | T-47D breast 105% | MDA-MB-435 melanoma 106% | SW-620 colon 103% | MCF7 breast 95.3% | HCT-116 colon 100% | HCC-2998 colon 104% | KM12 colon 101%

O/N=C/c1ccc(O)cc1O
inactive: SR leukemia 110% | RPMI-8226 leukemia 94.8% | OVCAR-8 ovarian 94.1% | OVCAR-5 ovarian 94.7% | OVCAR-4 ovarian 109% | SK-OV-3 ovarian 103% | IGROV1 ovarian 117% | OVCAR-3 ovarian 112% | NCI/ADR-RES ovarian 104% | T-47D breast 94% | BT-549 breast 103% | MDA-MB-435 melanoma 107% | SW-620 colon 102% | MCF7 breast 98.6% | HCT-116 colon 114% | HCC-2998 colon 105% | KM12 colon 99%

COCCOCCCl
inactive: SR leukemia 108% | RPMI-8226 leukemia 115% | OVCAR-8 ovarian 110% | OVCAR-5 ovarian 106% | OVCAR-4 ovarian 105% | SK-OV-3 ovarian 109% | IGROV1 ovarian 116% | OVCAR-3 ovarian 111% | HS 578T breast 102% | T-47D breast 98.1% | BT-549 breast 107% | MDA-MB-435 melanoma 106% | SW-620 colon 101% | MCF7 breast 100% | HCT-116 colon 99.7% | HCC-2998 colon 101% | KM12 colon 107%

COc1cc(OC)c2ccc(=O)oc2c1
inactive: SR leukemia 125% | RPMI-8226 leukemia 116% | OVCAR-8 ovarian 103% | OVCAR-5 ovarian 90.3% | OVCAR-4 ovarian 107% | SK-OV-3 ovarian 112% | IGROV1 ovarian 130% | OVCAR-3 ovarian 110% | HS 578T breast 97.1% | NCI/ADR-RES ovarian 105% | BT-549 breast 111% | MDA-MB-435 melanoma 107% | SW-620 colon 101% | MCF7 breast 100% | HCT-116 colon 109% | HCC-2998 colon 94.8%

CC1(C)Nc2cccc3c(N=Nc4ccc(N=Nc5ccccc5)c5ccccc45)ccc(c23)N1
inactive: SR leukemia 107% | RPMI-8226 leukemia 97% | OVCAR-8 ovarian 109% | OVCAR-5 ovarian 94.9% | OVCAR-4 ovarian 91.1% | SK-OV-3 ovarian 95.6% | IGROV1 ovarian 52.1% | HS 578T breast 104% | NCI/ADR-RES ovarian 98.1% | T-47D breast 76.7% | BT-549 breast 124% | MDA-MB-435 melanoma 109% | SW-620 colon 89.4% | MCF7 breast 79.4% | HCT-116 colon 70.5% | HCC-2998 colon 93.2% | KM12 colon 106%

NC(=S)CN1CCOCC1
inactive: SR leukemia 78.2% | RPMI-8226 leukemia 93.7% | OVCAR-8 ovarian 105% | OVCAR-5 ovarian 105% | OVCAR-4 ovarian 121% | SK-OV-3 ovarian 112% | IGROV1 ovarian 102% | OVCAR-3 ovarian 111% | NCI/ADR-RES ovarian 105% | T-47D breast 114% | MDA-MB-435 melanoma 111% | SW-620 colon 103% | HCT-116 colon 109% | HCC-2998 colon 102% | KM12 colon 102%

CC1(C)/C(=C\CO)C2CCC1C2 (configuration not stated)
inactive: SR leukemia 97.8% | RPMI-8226 leukemia 91.6% | OVCAR-8 ovarian 114% | OVCAR-5 ovarian 105% | OVCAR-4 ovarian 111% | SK-OV-3 ovarian 99.8% | IGROV1 ovarian 112% | OVCAR-3 ovarian 119% | HS 578T breast 101% | T-47D breast 101% | BT-549 breast 102% | MDA-MB-435 melanoma 123% | SW-620 colon 106% | MCF7 breast 104% | HCT-116 colon 96.8% | HCC-2998 colon 104% | KM12 colon 114%
